Paper PMC5540273 (PLoS ONE, 2017)

Columns and labels:
Conditions in all cases: concentration: 1 μM, replicates: in singlicate; n = 1
IKK-alpha = system: T1, IKK-alpha
T1 construct: gene CHUK

IKK-beta = system: T2, IKK-beta
T2 construct: gene IKBKB

IKK-epsilon = system: T3, IKK-epsilon
T3 construct: gene IKBKE

INSRR = system: INSRR
INSR = system: INSR
IRAK1 = system: IRAK1
IRAK3 = system: IRAK3
IRAK4 = system: IRAK4
ITK = system: ITK
[1] = system: JAK1(JH1domain-catalytic)
[2] = system: JAK1(JH2domain-pseudokinase)
[3] = system: JAK2(JH1domain-catalytic)
[4] = system: JAK3(JH1domain-catalytic)
JNK1 = system: T4, JNK1
T4 construct: gene MAPK8

JNK2 = system: T5, JNK2
T5 construct: gene MAPK9

JNK3 = system: T6, JNK3
T6 construct: gene MAPK10

KIT-autoinhibited = system: KIT-autoinhibited
KIT = system: KIT
LATS1 = system: LATS1
LATS2 = system: LATS2
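Further: KINOMEscan kinase panel screen.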

Row | Structure (SMILES) | %Inh (IKK-alpha) | %Inh (IKK-beta) | %Inh (IKK-epsilon) | %Inh (INSRR) | %Inh (INSR) | %Inh (IRAK1) | %Inh (IRAK3) | %Inh (IRAK4) | %Inh (ITK) | %Inh [1] | %Inh [2] | %Inh [3] | %Inh [4] | %Inh (JNK1) | %Inh (JNK2) | %Inh (JNK3) | %Inh (KIT-autoinhibited) | %Inh (KIT) | %Inh (LATS1) | %Inh (LATS2)
1 | C[C@@H](Oc1cc(-n2cnc3cc(-c4ccnc(NCCS(C)(=O)=O)c4)ccc32)sc1C(N)=O)c1ccccc1Cl [GSK907232] | 2% | 15% | 0% | 2% | 0% | 36% | 0% | 13% | 21% | 0% | 0% | 50% | 66% | 0% | 10% | 1% | 0% | 80% | 0% | 0%
2 | Cl.Cl.NCC(NC(=O)c1cc(-c2ccccc2)c(-c2ccnc3[nH]ccc23)s1)c1ccccc1 (centres unmarked) [GSK1321561] | 1% | 3% | 0% | 0% | 12% | 40% | 15% | 0% | 11% | 29% | 0% | 41% | 50% | 48% | 57% | 45% | 0% | 12% | 3% | 11%
3 | Nc1ncnc2c1nc(-c1ccccc1)n2-c1ccccc1 [SKF-97293] | 50% | 44% | 12% | 16% | 7% | 39% | 40% | 10% | 8% | 0% | 6% | 62% | 7% | 11% | 17% | 0% | 11% | 0% | 35% | 0%
4 | COc1cccc(C(=O)Nc2cccc(Oc3ccc4nc(NC(=O)C5CC5)cn4n3)c2)c1 | 0% | 2% | 0% | 0% | 0% | 0% | 37% | 0% | 20% | 15% | 8% | 13% | 0% | 0% | 10% | 0% | 99.7% | 100% | 0% | 0%
5 | Cn1cc(-c2ccc3c(c2)CCN3C(=O)Cc2cccc(F)c2)c2c(N)ncnc21 [GSK2603358] | 15% | 43% | 76% | 0% | 0% | 41% | 0% | 22% | 11% | 18% | 0% | 17% | 0% | 12% | 19% | 3% | 7% | 100% | 0% | 13%
6 | Cn1cc(-c2ccc3c(c2)CCN3C(=O)Cc2cccc(Cl)c2)c2c(N)ncnc21 [GSK2606590] | 22% | 57% | 78% | 16% | 9% | 0% | 22% | 0% | 19% | 18% | 0% | 16% | 0% | 15% | 42% | 6% | 26% | 100% | 0% | 0%
7 | O=C(Nc1cccc(Oc2ccc3nc(NC(=O)C4CC4)cn3n2)c1)c1ccccc1C(F)(F)F | 0% | 0% | 0% | 0% | 0% | 0% | 5% | 0% | 0% | 8% | 7% | 43% | 29% | 0% | 0% | 0% | 91.5% | 100% | 0% | 0%
8 | c1ccc(-c2cnc3nccnn23)cc1 [AH20685] | 49% | 1% | 5% | 0% | 24% | 0% | 1% | 8% | 2% | 0% | 0% | 0% | 0% | 54% | 20% | 4% | 0% | 5% | 0% | 0%
9 | O=C(NC1CCN(c2ccnc(Nc3ccc(F)cc3)n2)C1)c1cc2ccccc2s1 (centres unmarked) [GSK1379716] | 21% | 0% | 15% | 0% | 70% | 32% | 11% | 17% | 21% | 29% | 0% | 0% | 0% | 24% | 29% | 13% | 0% | 21% | 7% | 0%
10 | O=c1[nH]cc(-c2ccc(N3CCOCC3)cc2)c2sc(-c3cn[nH]c3)cc12 [GSK2276055] | 0% | 11% | 34% | 0% | 24% | 0% | 0% | 9% | 0% | 24% | 77% | 100% | 39% | 24% | 14% | 10% | 22% | 76% | 0% | 62%
